Where “and” joins values, the source holds several entries; their conditions need not be identical. Equal values may be shown once. Inconclusive results are not listed. The source holds several records for some structures; these can differ, active in one and inactive in another. Calls of active or inactive are those of the source. How the source made its calls, unless noted: active means hit-call score of the fitted dose curve at least 0.9, where 1 is the maximum; inactive means score below 0.9.
Columns and labels:
[1] = CCTE_Mundy_HCI_iCellGluta_NOG_NeuriteCount: CCTE's Neurite Outgrowth Assay in iCellGluta cells for Neurite Count, Mundy Lab (AID 2284342; active means hit-call score of the fitted dose curve at least 0.9, where 1 is the maximum;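 further: chemical exposure about 48 hours starting 2 hours after plating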)
SERPINA7 (gene 6906) = assay: CCTE_GLTED_hTBG: CCTE's human Thyroxine-binding Globulin (TBG) Inhibition Assay, Great Lakes Toxicology and Ecology Division (GLTED) Lab (AID 2284343; active means hit-call score of the fitted dose curve at least 0.9, where 1 is the maximum;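 further: active chemicals lower fluorescence versus DMSO baseline by displacing probe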)
Summary of the method: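 hTBG + test chem, 2 h; ANSA probe displacement; fluorescence readout ex380/em475; DMSO = neg ctrl/baseline; cell-free.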

[2] = CCTE_Padilla_ZF_Score.General: CCTE's 144 Hour Post-fertilization zebrafish Assay Score for General Malformation, Padilla Lab (AID 2284411)
Summary of the method: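 Wild-type zebrafish embryos were plated singly at 6-8 hpf in 10% Hanks' and exposed in sealed wells at 26C until rinsed on 5 dpf. At 6 dpf two blinded assessors scored mortality, hatching and malformations by stereomicroscopy; gain-of-signal versus DMSO.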

[3] = tested on: SRY-box transcription factor 2 (SOX2) Protein Expression, Deisenroth Lab, SOX2 (gene 6657); assay: CCTE_Deisenroth_DEVTOX-GLR_legacy_Sox2: (Legacy) CCTE's DevTox GLR-Endo Assay Evaluation of SRY-box transcription factor 2 (SOX2) Protein Expression, Deisenroth Lab (AID 2284346)
Summary of the method: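 RUES2-GLR human pluripotent cells were differentiated for 48 h with two chemical doses 24 h apart, over 1 nM-200 uM. Sox2+ cells were those above 5x BMAD of the endoderm-control median; percent Sox2+ minus the 0.2% DMSO median was used, from n=4 replicates.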

[4] = Tanguay_ZF_120hpf_MO24: Oregon State University Tanguay Lab 24 Hour Post-fertilization zebrafish Assay for Mortality (AID 2284389)
Summary of the method: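 Dechorionated wild-type zebrafish embryos, 1 per well, statically exposed from 6 hpf at 28C, 0.64% DMSO final. Mortality scored as binary present/absent at 24 hpf by brightfield microscopy, relative to DMSO.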

[5] = Tanguay_ZF_120hpf_DP24: Oregon State University Tanguay Lab 24 Hour Post-fertilization zebrafish Assay for Delayed Development (AID 2284390)
Summary of the method: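 Dechorionated 5D wild-type zebrafish embryos exposed statically from 6 hpf, one per well, 0.64% DMSO final, 28 C, sealed and dark. Developmental progression scored at 24 hpf by brightfield as binary present/absent; dead embryos excluded.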

[6] = Tanguay_ZF_120hpf_CRAN: Oregon State University Tanguay Lab 120 Hour Post-fertilization zebrafish Assay for Craniofacial Malformation (AID 2284397)
Summary of the method: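 Dechorionated Tropical 5D wild-type zebrafish embryos, one per well, were statically exposed from 6 to 120 hpf at 28C in 0.64% DMSO, with 5uM trimethyltin chloride as positive control. Craniofacial malformation was scored present/absent by brightfield microscopy, relative to DMSO.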

[7] = Tanguay_ZF_120hpf_AXIS: Oregon State University Tanguay Lab 120 Hour Post-fertilization zebrafish Assay for Axial Malformation (AID 2284398)
Summary of the method: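 Dechorionated 5D wild-type zebrafish embryos exposed statically, one per well, from 6 to 120 hpf at 28C, 0.64% DMSO. Axial malformation scored as present/absent by brightfield microscopy at 120 hpf; dead embryos not scored.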

[8] = Tanguay_ZF_120hpf_MORT: Oregon State University Tanguay Lab 120 Hour Post-fertilization zebrafish Assay for Mortality (AID 2284399)
Summary of the method: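 Dechorionated wild-type Tropical 5D zebrafish embryos, one per well from 6 hpf, static exposure to 120 hpf at 28C in sealed dark plates, 0.64% DMSO final. Mortality scored as binary by brightfield at 24 and 120 hpf.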

[9] = Tanguay_ZF_120hpf_EDEM: Oregon State University Tanguay Lab 120 Hour Post-fertilization zebrafish Assay for Edema Malformation (AID 2284400)
Summary of the method: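 Dechorionated Tropical 5D wild-type embryos, one per well, statically exposed from 6 to 120 hpf at 28C in 0.64% DMSO. Edema scored present/absent by brightfield microscopy at 120 hpf; dead embryos not scored; fit versus DMSO.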

[10] = Tanguay_ZF_120hpf_MUSC: Oregon State University Tanguay Lab 120 Hour Post-fertilization zebrafish Assay for Muscle Malformation (AID 2284401)
Summary of the method: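 Dechorionated Tropical 5D wild-type zebrafish embryos exposed statically from 6 to 120 hpf at 28C, one per well, in 0.64% DMSO. Muscle malformation scored present/absent by brightfield microscopy at 120 hpf, fitted against DMSO.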

[11] = Tanguay_ZF_120hpf_BRN: Oregon State University Tanguay Lab 120 Hour Post-fertilization zebrafish Assay for Brain Region Malformation (AID 2284402)
Summary of the method: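 Dechorionated wild-type Tropical 5D zebrafish embryos exposed statically from 6 to 120 hpf at 28C, one per well, 0.64% DMSO final. Brain malformation scored at 120 hpf by brightfield as present/absent; dead embryos not scored.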

[12] = Tanguay_ZF_120hpf_TCHR: Oregon State University Tanguay Lab 120 Hour Post-fertilization zebrafish Assay for Touch Responsive (AID 2284403)
Summary of the method: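 Dechorionated Tropical 5D wild-type zebrafish embryos, one per well from 6 hpf, were statically exposed to 120 hpf at 28 °C (0.64% DMSO). Touch response was scored present/absent at 120 hpf and not scored in dead larvae.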

[13] = Tanguay_ZF_120hpf_ANY: Oregon State University Tanguay Lab 120 Hour Post-fertilization zebrafish Assay for Any Mortality and Malformation (AID 2284404)
Summary of the method: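 Dechorionated Tropical 5D wild-type embryos, one per well from 6 hpf, static exposure in sealed, dark plates at 28C until 120 hpf, 0.64% DMSO final. Brightfield scoring of mortality and malformations as binary presence/absence, pooling 13 morphology endpoints.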

[14] = CCTE_Padilla_ZF_Score.Craniofacial: CCTE's 144 Hour Post-fertilization zebrafish Assay Score for Craniofacial Malformation, Padilla Lab (AID 2284405)
Summary of the method: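 Wild-type zebrafish embryos (with chorions), one per well in 10% Hanks', were dosed at 6–8 hpf in sealed plates and kept at 26C. They were rinsed at 5 dpf. At 6 dpf two blinded assessors scored craniofacial malformations by brightfield stereomicroscopy.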

[15] = CCTE_Padilla_ZF_Score.Edema: CCTE's 144 Hour Post-fertilization zebrafish Assay Score for Edema Malformation, Padilla Lab (AID 2284406)
Summary of the method: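 Wild-type zebrafish embryos, one per well in Hanks' solution, dosed at 6-8 hpf, sealed and reared at 26C on a 14:10 h cycle; rinsed on 5 dpf. At 6 dpf, blinded assessors scored edema by stereomicroscopy.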

[16] = CCTE_Padilla_ZF_Score.Spine: CCTE's 144 Hour Post-fertilization zebrafish Assay Score for Spine Malformation, Padilla Lab (AID 2284407)
Summary of the method: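 Wild-type zebrafish embryos, one per well in Hanks' solution, dosed at 6–8 hpf in sealed plates at 26C, 14:10 h light:dark; rinsed at 5 dpf. Two blinded assessors scored spinal defects by stereomicroscopy at 6 dpf; fitted versus DMSO.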

[17] = CCTE_Padilla_ZF_Score.Swim_bladder: CCTE's 144 Hour Post-fertilization zebrafish Assay Score for Swim Bladder Malformation, Padilla Lab (AID 2284408)
Summary of the method: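 Wild-type zebrafish embryos, one per well in 10% Hanks', dosed at 6–8 hpf, sealed, reared at 26C and rinsed at 5 dpf. Blinded assessors scored uninflated swim bladder by stereomicroscopy at 6 dpf, relative to DMSO.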

[18] = CCTE_Padilla_ZF_Score.Position: CCTE's 144 Hour Post-fertilization zebrafish Assay Score for Position, Padilla Lab (AID 2284409)
Summary of the method: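 Wild-type zebrafish embryos (with chorions) exposed singly from 6–8 hpf in sealed wells of Hanks' solution at 26C, rinsed at 5 dpf. At 6 dpf, blinded assessors scored abnormal water-column position by brightfield stereomicroscopy, relative to DMSO.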

[19] = CCTE_Padilla_ZF_Score.Living: CCTE's 144 Hour Post-fertilization zebrafish Assay Score for Viability, Padilla Lab (AID 2284410);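 further: larval death at 6 dpf judged by absent heartbeat or coagulation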
Summary of the method: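 Wild-type zebrafish embryos were exposed singly from 6–8 hpf in sealed wells of Hanks' solution at 26C, then rinsed at 5 dpf. At 6 dpf, blinded assessors scored mortality (no heartbeat or coagulation) by stereomicroscopy, fitted against DMSO.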

Measured: AC50

CCOP(=S)(OCC)SCSC(C)(C)C
inactive: [1]

CO/C=C(/C(=O)OC)c1ccccc1COc1cccc(C(F)(F)F)n1
active: [1] 20 µM

CC(C)(c1ccccc1)c1ccc(O)cc1
active: SERPINA7 (gene 6906) 3.54 µM

Oc1c(Cl)c(Cl)c(Cl)c(Cl)c1Cl
active: [2] 0.681 µM

C=CC(N)=O
inactive: [3]

ClC1=C(Cl)[C@]2(Cl)[C@@H]3[C@@H]4C[C@@H]([C@H]5O[C@@H]45)[C@@H]3[C@@]1(Cl)C2(Cl)Cl
active: SERPINA7 (gene 6906) 1.56 µM

CCOC(=O)C(O)(c1ccc(Cl)cc1)c1ccc(Cl)cc1
active: SERPINA7 (gene 6906) 7.32 µM

Oc1ccc(C(c2ccc(O)cc2)(C(F)(F)F)C(F)(F)F)cc1
active: SERPINA7 (gene 6906) 17.1 µM

O=S(=O)(O)C(F)(F)C(F)(F)C(F)(F)C(F)(F)F
not listed: [3]
inactive: all other assays above

CC1=C2C[C@H]3[C@@H](CC=C4C[C@@H](O)CC[C@@]43C)[C@@H]2CC[C@]12O[C@@H]1C[C@H](C)CN[C@H]1[C@H]2C
inactive: [3]

CCCCCCOC(=O)c1ccccc1C(=O)OCCCCCC
active: SERPINA7 (gene 6906) 5.7 µM

O=NN(c1ccccc1)c1ccccc1
active: SERPINA7 (gene 6906) 13.9 µM

Cc1ccccc1CO[C@@H]1C[C@@]2(C(C)C)CC[C@]1(C)O2
active: SERPINA7 (gene 6906) 22.9 µM

O=C(O)C(F)(F)C(F)(F)C(F)(F)C(F)(F)C(F)(F)C(F)(F)C(F)(F)C(F)(F)C(F)(F)F
active: [6] 19.5 µM | [13] 8.9 µM | [17] 11.5 µM | [19] 17.5 µM | [2] 11.5 µM
not listed: SERPINA7 (gene 6906) | [3]
inactive: all other assays above

CCC(C)(c1ccc(O)cc1)c1ccc(O)cc1
active: SERPINA7 (gene 6906) 13.7 µM

CCCCCCCCCc1ccc(O)cc1
active: SERPINA7 (gene 6906) 5.76 µM

Sc1ccccc1
active: SERPINA7 (gene 6906) 14.1 µM

NS(=O)(=O)C(F)(F)C(F)(F)C(F)(F)C(F)(F)C(F)(F)C(F)(F)C(F)(F)C(F)(F)F
active: [5] 16.4 µM | [6] 3.27 µM | [8] 5.51 µM | [13] 2.59 µM | [15] 0.582 µM | [17] 0.321 µM | [19] 1.76 µM | [2] 0.453 µM
not listed: SERPINA7 (gene 6906) | [3]
inactive: all other assays above

O=S(=O)(O)C(F)(F)C(F)(F)C(F)(F)C(F)(F)C(F)(F)C(F)(F)F
inactive: [1] | [4] | [5] | [6] | [7] | [8] | [9] | [10] | [11] | [12] | [14] | [15] | [16] | [17] | [18] | [19] | [2]
active: [6] 85.1 µM | [7] 84.8 µM | [9] 85.1 µM | [10] 84.8 µM | [11] 81.8 µM | [12] 84.8 µM | [13] 85.1 µM and 71.3 µM | [14] 81.3 µM | [15] 29.6 µM | [17] 38.9 µM | [18] 87.5 µM | [19] 88.7 µM | [2] 83.7 µM

O=C(O)C(F)(F)C(F)(F)C(F)(F)C(F)(F)C(F)(F)F
not listed: [1] | SERPINA7 (gene 6906) | [3]
inactive: all other assays above

CCC(C)c1cc([N+](=O)[O-])cc([N+](=O)[O-])c1O (stereo not given)
active: SERPINA7 (gene 6906) 19.3 µM

O=C(O)C(F)(F)C(F)(F)C(F)(F)C(F)(F)C(F)(F)C(F)(F)C(F)(F)C(F)(F)F
active: SERPINA7 (gene 6906) 86.5 µM | [15] 30.6 µM | [17] 30 µM | [18] 88.1 µM | [19] 81.2 µM | [2] 31.2 µM
not listed: [1] | [3]
inactive: all other assays above

CC(c1ccc(O)cc1)(c1ccc(O)cc1)c1ccc(O)cc1
active: SERPINA7 (gene 6906) 11.5 µM

CC(C)(O)C(=O)Nc1ccc([N+](=O)[O-])c(C(F)(F)F)c1
active: SERPINA7 (gene 6906) 35.6 µM

COc1ccc(O)c(C(C)(C)C)c1
inactive: [1]

Cc1cc(-c2ccc(N)c(C)c2)ccc1N
active: SERPINA7 (gene 6906) 26.5 µM and 35.2 µM
